# Results as given in PMC4336329 (PLoS ONE, 2015).
# Among all 310,000 compounds or so, about 14,000 (4.5%) showed an effect of 50% or more. The effect is printed as a negative number. The sample as a whole holds a higher share of strong results than the screen did.
# Molecular target: human ether-à-go-go-related gene (hERG) potassium channel (human, UniProt Q12809)
# Test: primary screen, population patch clamp on CHO cells stably expressing hERG; higher = less effect of the substance
# 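Note: peak tail current of the secondary pulse compared with the same well before compound.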
# human ether-à-go-go-related gene (hERG) potassium channel, sequence (Q12809 whole entry, looked up): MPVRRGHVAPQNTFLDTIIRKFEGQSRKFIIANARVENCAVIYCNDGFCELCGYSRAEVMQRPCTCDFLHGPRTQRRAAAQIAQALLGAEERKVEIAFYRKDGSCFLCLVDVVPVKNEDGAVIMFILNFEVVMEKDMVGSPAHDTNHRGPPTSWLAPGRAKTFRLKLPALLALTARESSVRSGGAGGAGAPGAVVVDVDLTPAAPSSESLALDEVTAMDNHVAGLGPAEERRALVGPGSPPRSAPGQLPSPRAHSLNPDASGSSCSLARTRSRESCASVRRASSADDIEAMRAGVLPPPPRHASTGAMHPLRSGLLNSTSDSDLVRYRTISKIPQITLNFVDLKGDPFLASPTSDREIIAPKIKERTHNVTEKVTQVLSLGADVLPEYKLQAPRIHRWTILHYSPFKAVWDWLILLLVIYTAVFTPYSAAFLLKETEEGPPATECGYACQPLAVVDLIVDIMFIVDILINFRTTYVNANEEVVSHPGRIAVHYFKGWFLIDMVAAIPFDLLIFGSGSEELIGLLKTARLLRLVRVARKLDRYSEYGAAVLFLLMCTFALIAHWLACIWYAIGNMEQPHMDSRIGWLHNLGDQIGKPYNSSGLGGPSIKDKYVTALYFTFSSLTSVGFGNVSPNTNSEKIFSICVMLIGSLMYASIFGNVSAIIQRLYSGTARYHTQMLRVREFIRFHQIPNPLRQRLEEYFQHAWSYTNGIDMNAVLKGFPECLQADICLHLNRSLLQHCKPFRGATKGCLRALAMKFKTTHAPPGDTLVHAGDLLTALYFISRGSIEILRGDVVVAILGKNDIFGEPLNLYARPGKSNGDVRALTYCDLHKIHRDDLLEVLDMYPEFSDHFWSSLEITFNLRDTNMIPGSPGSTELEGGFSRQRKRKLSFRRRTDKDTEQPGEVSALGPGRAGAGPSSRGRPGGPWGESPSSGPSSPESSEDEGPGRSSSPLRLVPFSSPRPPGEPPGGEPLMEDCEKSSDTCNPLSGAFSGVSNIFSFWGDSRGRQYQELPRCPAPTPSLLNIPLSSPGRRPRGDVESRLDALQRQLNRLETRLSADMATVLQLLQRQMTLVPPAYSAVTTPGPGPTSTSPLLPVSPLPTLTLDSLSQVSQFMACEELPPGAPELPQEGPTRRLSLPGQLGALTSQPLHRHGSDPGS
row,SMILES,"hERG current change (%, negative = inhibition) at 10uM [%]"
1,O=c1cc(NS(=O)(=O)c2ccccc2)nc(SCc2ccccc2Cl)[nH]1,6.99
2,Cc1ccc(C)c(OCc2nc3ccc(S(=O)(=O)Nc4c(C)n(C)n(-c5ccccc5)c4=O)cc3[nH]2)c1,7.31
3,CCOC(=O)N1CCC(N2C(=O)c3ccccc3C2Nc2ccc(S(=O)(=O)N3CCCCC3)cc2)CC1 (stereo not shown),-58
4,COc1ccc(CCNC(=O)C23CN(Cc4ccccc4)CC2C(c2cccc([N+](=O)[O-])c2)=NO3)cc1 (stereo not shown),-7.39
5,Cc1c(Cl)cccc1NC(=O)CCC(=O)NNC(=O)c1ccco1,18.3
6,CCN(CC)S(=O)(=O)c1ccc2c(c1)c(=O)c(C(=O)NCCCN(C)c1ccccc1)cn2C,-12.2
7,CC(=O)N1CCc2cc(S(=O)(=O)CCC(=O)Nc3ccccc3F)ccc21,13.3
8,O=c1cc(CSc2ccccn2)c2ccccc2[nH]1,9.52
9,CC(=O)Nc1ccc(N2C(=O)c3ccc(C(=O)Nc4nnc(SCc5ccc(F)cc5)s4)cc3C2=O)cc1,13.4
10,CCCNC(=O)OC[C@H]1O[C@H](CCO/N=C/C[C@@H]2C=C[C@H](OC(C)=O)[C@@H](COC(C)=O)O2)C=C[C@@H]1Oc1ccc(OC)cc1,-59.7
11,C=CCn1c(SCC(=O)N2CCOCC2)nc2c([nH]c3ccccc32)c1=O,-52.9
12,Cc1ccc(C2CC(c3cccs3)=NN2C(=O)CSC2=NCCS2)cc1 (stereo not shown),-2.21
13,CCCCc1cc(C)c(S(=O)(=O)c2ccccc2C)c(=O)[nH]1,3.69
14,CC(C)n1c(N2CCN(CC(=O)NCc3cccs3)CC2)nc2ccccc21,-60.8
15,C/C(=N\NC(=O)c1ccc(C)cc1C)c1ccc(-n2ccnc2)cc1,-16.6
16,O=C(NCCCN1CCOCC1)c1ccc(S(=O)(=O)Nc2cccc(C(F)(F)F)c2)cc1,-12.8
17,O=C(c1ccc2ccccc2c1)N1CCCC1,19.2
18,CC(=O)c1cccc(N(C(=O)Cn2nnc3ccccc32)C(C(=O)NCc2ccccc2)c2ccccn2)c1 (stereo not shown),-39
19,CN1CCN(C2=Cc3ccccc3Sc3cc(F)ccc32)CC1.O=C(O)/C=C\C(=O)O,-62.8
20,C=CCc1ccc(OCc2ccc(C(=O)OC)o2)c(OC)c1,-12.1
21,CCCC(=O)c1ccc(N2CCN(C(=O)c3ccccc3Br)CC2)c(F)c1,-23.7
22,COc1ccc2[nH]c(=O)c(CN(CCCN(C)C)C(=O)Nc3ccc(F)cc3)cc2c1,-65.7

row,SMILES,"hERG current change (%, negative = inhibition) at 10uM [%]"
1,CC(C)Cn1c(N2CCN(C(=O)c3cccs3)CC2)nc2ccccc21,-73.6
2,COc1ccc(CN(CC(=O)NCc2ccc(F)cc2)C(=O)c2ccco2)cc1,-61.7
3,Cc1ccc(-c2noc(Cn3cc(S(=O)(=O)N4CCCC4)ccc3=O)n2)cc1,8.62
4,CN1CCC(=NNC(=O)CN(c2ccc(Oc3ccccc3)cc2)S(C)(=O)=O)CC1,9.51
5,COc1ccc(C(=O)NC(=S)Nc2cccnc2)cc1[N+](=O)[O-],4.69
6,CC1CN(C(=O)/C=C/c2ccc(SC(F)F)cc2)CC(C)O1 (stereo not shown),-59.6
7,CCSC1=NCCN1C(=O)c1c(-c2ccccc2Cl)noc1C,-20.6
8,O=C(C[n+]1cc(-c2ccc(Br)cc2)n2c1CCCCC2)c1ccccc1.[Br-],-9.11
9,O=C(CNC(=O)c1ccc(Br)o1)NNC(=O)c1ccccc1O,-2.55
10,O=C(Cn1cnnn1)NCc1ccccc1,29.6
11,Cc1cc(C)nc(NC(=O)c2ccc([N+](=O)[O-])c(C)c2)n1,7.43
12,COc1ccc(NC(=O)c2cc([N+](=O)[O-])ccc2N2CCN(C)CC2)cc1,-43.4
13,COc1ccccc1C(CNC(=O)CNC(=O)c1ccc(C)c(C)c1)N1CCCC1 (stereo not shown),-6.27
14,CCCCCC(=O)N1CC2(CC(c3cccc(NC(=O)CC(c4ccccc4)c4ccccc4)c3)=NO2)C[C@@H]1C(N)=O (stereo partly shown),11.4
15,O=C(NCc1ccccc1)c1cccc(S(=O)(=O)N2CCCCC2)c1,-52.5
16,CCN(CC1COc2ccccc2O1)C(=O)CN1C(=O)NC(C)(c2ccc(C)cc2)C1=O (stereo not shown),-28.8
17,Cc1cc(C)nc(N/N=C/c2cn[nH]c2-c2ccccc2)n1,-6.34
18,COc1ccc(C(=O)NCc2nnc(SCC(=O)NO)n2Cc2ccccc2)cc1,-5.01
19,CCSc1nnc2c(n1)OC1(CCCC1)Nc1ccccc1-2,2.61
20,COc1ccc(N2CC(C(=O)Nc3nc4ccc(F)cc4s3)CC2=O)c(OC)c1 (stereo not shown),-56.3
21,O=C(Cc1cccs1)Nc1cc(S(=O)(=O)N2CCCCC2)ccc1Cl,-0.378
22,CCOC(=O)c1cnc2c(C)cccc2c1Nc1ccc(N2CCOCC2)cc1,8.24

row,SMILES,"hERG current change (%, negative = inhibition) at 10uM [%]"
1,O=C(Nc1ccnn1C1CCN(CC(O)CO)CC1)C1CCCC1 (stereo not shown),11.4
2,COc1ccc(Cc2nc3ccc(C(=O)N(C)CCCN4CCOCC4)cc3o2)cc1,10
3,CCOc1ccc(C(C)(C)C)cc1S(=O)(=O)Nc1ccncc1,17
4,CCCCNC(=O)[C@H](CSCc1ccccc1)N1Cc2ccccc2C1=O,-68.5
5,O=C(N/N=C/c1ccc(O)cc1)/C(=C/c1ccc([N+](=O)[O-])cc1)NC(=O)c1ccccc1,8.54
6,COc1ccc(C(=O)CCc2ccc(OC)c(OC)c2)cc1,-10.3
7,CCCCN(C)C1CCN(C(=S)Nc2cccc(OC)c2)CC1,-19.9
8,COc1c(O)c(=O)n2c3ccccc3c3ccnc1c32,7.51
9,COc1ccc(-n2cc(CN3CCCC3)c(-c3cccc(F)c3)n2)cc1,-57
10,O=C(COc1cccc2c1CCN(Cc1ccccc1F)C2=O)N1CCCCC1,-43.4
11,CCOC(=O)N1CCN(CC(=O)Nc2cc(C)nn2-c2nc3ccccc3s2)CC1,-23.3
12,C/C(=N/NC(=O)CN1CCN(Cc2ccccc2Cl)CC1)c1cccs1,-17.8
13,Cc1nc(C)c(-c2ccc(SCC(=O)Nc3cccc(F)c3)nn2)s1,8.66
14,CN(Cc1ccccc1)C(=O)c1cccc(C(=O)N(C)Cc2ccccc2)c1,-3.07
15,CC1(C)CC(CC(=O)Nc2ccc([N+](=O)[O-])cc2)C(=O)O1 (stereo not shown),-22.5
16,CCC(C)(C)NC(=O)C(c1ccccn1)N(C(=O)c1csnn1)c1ccccc1 (stereo not shown),5.39
17,CCOc1ccc(-n2c(C)nnc2SCC(=O)N(CC)CC)cc1,2.63
18,CCOC(=O)C1=C(c2ccccc2)O/C(=C(/C(=O)OC)C(F)(F)F)S1,-3.45
19,CC(=O)c1cc(F)c(N2CCN(C(=O)Cc3ccccc3)CC2)cc1C,-11.5
20,CC(C)Cn1nc(C(=O)OCC(=O)NCC(F)(F)F)c2ccccc2c1=O,-78.2
21,CCN(CC)c1ccc(CNc2ccc3c(c2)ncn3C(C)(C)C)cc1,1.91
22,O=C(c1cccc([N+](=O)[O-])c1)c1ccc2c(c1)C(=O)NC2=O,-11.5

row,SMILES,"hERG current change (%, negative = inhibition) at 10uM [%]"
1,CCN1CCN(c2nc3c(C)cccn3c(=O)c2/C=C(\C#N)S(=O)(=O)c2ccccc2)CC1,-15.7
2,CCc1cc2c(SCC(=O)NC3CCS(=O)(=O)C3)ncnc2s1 (stereo not shown),-1.87
3,C=CCc1cccc(CNc2ccc(S(=O)(=O)Nc3nccnc3OC)cc2)c1O,-9.98
4,COc1cccc(-n2c(C)nn(CCOc3ccccc3)c2=O)c1,8.58
5,CNC(=S)N(CCc1cccc(C)c1)Cc1cc2cc(OC)c(OC)cc2[nH]c1=O,-16.7
6,CC1=Nn2c(nnc2-c2n[nH]c3c2CCC3)SC1,8.18
7,O=C(O)c1ccc(NNC(=S)Nc2cc(C(F)(F)F)ccc2Cl)cc1,19.4
8,Cc1oc2c(C)c3oc(=O)c(CCC(=O)NCCCN4CCCC4=O)c(C)c3cc2c1C,-14.8
9,Cc1ccc(Cl)c(OCCN2CCCC(C)C2)c1.O=C(O)C(=O)O (stereo not shown),-41.8
10,CCOc1ccc2nc(NC(=O)Cn3cnc4c3c(=O)n(C)c(=O)n4C)sc2c1,-41.9
11,O=C(CSc1ccc2nnc(-c3ccc(F)cc3)n2n1)NCc1ccco1,-21.7
12,O=c1c2ccccc2nc2n1CCN2Cc1ccc(Cl)cc1,-51.9
13,COc1ccccc1CNC(=O)c1cccc2c1C(=O)N(Cc1cccnc1)C2,-70.1
14,CCOC(=O)N1CCC(N2C(=O)c3ccccc3C2Nc2cccnc2)CC1 (stereo not shown),1.81
15,O=C(NCCN1C(=O)S/C(=C\c2cccs2)C1=O)c1ccc(=O)[nH]c1,-15.5
16,CCn1cc(C(=O)NCc2ccco2)c(=O)c2cc(S(=O)(=O)N3CC(C)CC(C)C3)ccc21 (stereo not shown),-7.3
17,COc1ccc(CN2C(=O)NC3(CCCc4ccccc43)C2=O)cc1F (stereo not shown),-14.4
18,CN(C)CC(O)COc1ccc(-c2ccc(C#N)cc2)cc1 (stereo not shown),-57.5
19,Cc1ccccc1NC(=O)c1cccc(S(=O)(=O)N2CCOCC2)c1,31.9
20,COC(=O)C(C#N)c1nc2ccccc2nc1N1CCN(Cc2ccc3c(c2)OCO3)CC1 (stereo not shown),-2.48
21,COc1ccc(CNC(=O)c2ccc(N3CCOCC3)c([N+](=O)[O-])c2)cc1,-52.1
22,CCc1ccc(N/C(N)=N/c2nc(CSc3ccccn3)cc(=O)[nH]2)cc1,3.29
